MARV entry inh = Marburg virus entry inhibition | 6.5% of 18,000 active | Potency, µM (titrated, usually from 49.2 µM), most hits filed as inhibitors | Marburg virus pseudotype entry/binding inhibition, cell-based
Lassa entry = inhibitors of Lassa virus binding or entry into cells | AID 720533 | Lassa virus pseudotyped entry inhibition, cell-based qHTS | Potency, µM (top dose mostly 49.2 µM), most hits filed as inhibitors | 4.1% of 18,000 active
Of the large screens only hits and unclear results are named; the others gave an inactive call; ! = not active in a repeat. An excerpt weighted towards active compounds, which were near 8% of everything screened. The call rests on the fitted dose curve; tested in HEK293 cells.

C[C@H]1[C@@H](c2ccccc2)Oc2c(Cl)cccc2S(=O)(=O)N1Cc1ccc(Cl)cc1	none
CCCCN1CC(COCc2ccccc2)Oc2cccc(Oc3ccc(C)cc3)c2S1(=O)=O (stereo not given)	none (no result: Lassa entry)
CN1CCN(CCCNc2nc3ccc(Oc4ccc(NC(=O)Nc5cc(C(F)(F)F)ccc5F)cc4)cc3[nH]2)CC1	MARV entry inh inconclusive
CN1CCN(CCC=C2c3ccccc3Sc3ccc(S(=O)(=O)N(C)C)cc32)CC1	MARV entry inh 10µM, Lassa entry 20µM
COC(=O)C1=C(C)N(CCC(C)O)C(=O)N(C(C)=O)C1c1ccccc1 (stereo not given)	none
CC(=O)OC[C@H]1O[C@H](CC=NO[C@H](C)CN2CCCCc3nc(C)c(C)cc32)C=C[C@@H]1OC(C)=O	none
C[C@@H]1[C@@H](c2ccccc2)Oc2c(Cl)cccc2S(=O)(=O)N1Cc1ccc(F)cc1F	none
CCc1cc2c(nc1CC)CCN(CCC(C)=NO[C@@H](C)CN1CCCc3nc(C)c(C)cc31)C2	none
Nc1c2c(nc3ccccc13)CCCC2	MARV entry inh 10µM, Lassa entry inconclusive
COC(=O)C1=C(C(=O)OC)[C@@H]2N(Cc3ccccc3)c3ccccc3[C@@]23C[C@@H](C(=O)OC)N(C(=O)Nc2ccc(C(F)(F)F)cc2)C3=N1	none
COC(=O)[C@@H]1C2CC3c4[nH]c5cc(OC)ccc5c4CCN3CC2C[C@H](OC(=O)c2cc(OC)c(OC)c(OC)c2)C1OC (stereo not given in full)	MARV entry inh 13µM, Lassa entry inconclusive
C=CC1CC2C=CCOP(=O)(O1)O2 (stereo not given)	MARV entry inh inconclusive
COc1cccc(C(=O)NCc2nc(-c3cccc(NC(=O)c4ccoc4C)c3)oc2C)c1OC	MARV entry inh inconclusive, Lassa entry 18µM
COC[C@@H](O)[C@H]1OCc2cccc(OC)c2[C@H]1C=Cc1ccccc1	none
COC(=O)[C@H](C=C[C@H](C)Cc1cc(Br)cc(OCc2ccccc2)c1OC)OCc1ccccc1	none
C[C@H]1CC[C@H]2C(=O)N(Cc3ccccc3)C[C@@H](O)CN2[C@H]1c1ccc(Br)cc1	none
COc1cccc(-n2ncc3c(NN=Cc4ccncc4)ncnc32)c1	none
Cc1cc(C)c2c(CN(C)Cc3ccccc3)cc(=O)oc2c1	MARV entry inh 2.2µM, Lassa entry inconclusive
COc1ccc(O[C@H]2C=C[C@@H](c3ccccc3)O[C@H]2COC(=O)CCC(C)=NO[C@H](C)c2cn([C@@H]3COC[C@@H]3O)nn2)cc1	none (no result: Lassa entry)
CCCC1COC(Cn2cncn2)(c2ccc(Cl)cc2Cl)O1 (stereo not given)	MARV entry inh 11µM, Lassa entry 13µM
c1ccc(CN(CCN(Cc2ccccn2)Cc2ccccn2)Cc2ccccn2)nc1	MARV entry inh 10µM, Lassa entry 10µM
COc1ccccc1C(=O)N(Cc1cc2cccc(C)c2nc1N1CCC(O)CC1)C1CC1	Lassa entry inconclusive
COc1cccc(C=NNc2ncnc3c2cnn3-c2cccc(OC)c2)c1	none
CC(=O)Oc1cccc(O)c1	none
CC(C)=CCCC(C)=CCON=C1C[C@@H](O)[C@@H](O)[C@@H]2[C@H]3C(=O)N(Cc4ccc5c(c4)OCO5)C(=O)[C@@H]3CC[C@H]12	none (no result: Lassa entry)
CCOC(=O)C1=C(C)NC(C)=C(C(=O)OC)[C@@H]1c1cccc([N+](=O)[O-])c1	none
C[n+]1ccc(/C=C/c2ccc3ccccc3c2)cc1	MARV entry inh inconclusive, Lassa entry 11µM
CC(=O)C1=C(C)N(CCC=Cc2ccccc2)C(=O)NC1c1ccccc1 (stereo not given)	MARV entry inh inconclusive
Cc1cc(=O)c2c(O)c3c(O)cc(=O)c4c3c3c(cc(O)c1c23)C(C)(C)C=4O	MARV entry inh 6.31µM, Lassa entry 6.31µM
Cc1cc(C)n(-c2cccc(C(=O)NCC3Cc4cccc(-c5ccccn5)c4O3)c2)n1 (stereo not given)	none
COC(=O)C1=C(C(=O)OC)[C@@H]2N(C)c3ccccc3[C@@]23C[C@@H](C(=O)OC)N(C(=O)NCCBr)C3=N1	MARV entry inh inconclusive
C=CC(C1=CC(=O)C(OC)=C(OC)C1=O)c1ccccc1 (stereo not given)	MARV entry inh 14.1µM, Lassa entry inconclusive
C=CCO[C@@H](Cn1ccnc1)c1ccc(Cl)cc1Cl	none
COc1ccc2c(c1)OC/C(=C\c1ccc(OC)c(O)c1)C2=O	MARV entry inh 13µM
O=[N+]([O-])c1ccc(/C=N\O)o1	none
CC(C)=CCCC1(C)C=Cc2c(O)c3c(c(CC=C(C)C)c2O1)OC12C(=CCCC1C(C)(C)O[C@@]2(C/C=C(\C)C(=O)O)C(=O)O)C3=O (stereo not given in full)	none
COc1cc2c(cc1OC)C(C)NCC2 (stereo not given)	none
CN1CCN(CCC(=O)N2c3ccccc3Sc3ccc(C(F)(F)F)cc32)CC1	MARV entry inh 15.8µM, Lassa entry inconclusive
CCCCCC(=O)N1C[C@H](O)[C@@H](n2cc(C3CC3)nn2)C[C@H]1c1ccc(OC)cc1	none
OC[C@H]1O[C@H](c2ccccc2)C=C[C@H]1O	none
CCN1C(=O)NC(c2ccco2)C(C(C)=O)=C1C (stereo not given)	none
CC=C(C)[C@H](O)C[Si](C)(C)c1ccccc1	none
O=C1C(Cl)=C(NCCN2CCOCC2)C(=O)c2ncccc21	MARV entry inh 12.6µM, Lassa entry 11.2µM
CN(C)C(=O)[C@@H]1C[C@@H](Sc2nc3ccccc3[nH]2)CN1Cc1ccnc2ccccc12	none
COc1ccc([C@]23Cc4ccccc4[C@H](O2)C2=C(CC4(CCCCC4)OC2=O)O3)cc1	none
CC1=C[C@@H]2c3cccc4[nH]cc(c34)C[C@H]2N(C)C1	none
CC(C)CON=C1C[C@@H](O)[C@@H](O)[C@@H]2[C@H]3C(=O)N(c4ccc(F)cc4F)C(=O)[C@@H]3CC[C@H]12	none
Nc1ccc(CCN2CCN(c3cccc(C(F)(F)F)c3)CC2)cc1	Lassa entry inconclusive
C[C@]12CCC3C(CC[C@]4(O)C[C@@H](O)CC[C@]34C=O)[C@@]1(O)CC[C@@H]2C1=CC(=O)OC1 (stereo not given in full)	MARV entry inh inconclusive, Lassa entry 1µM
CS(=O)(=O)CCNCc1nc(-c2ccc3ncnc(Nc4ccc(OCc5cccc(F)c5)c(Cl)c4)c3c2)cs1	none
C=C(C)C(=O)C=CCCCC=CC(=O)OCC	none
CC12C=C(C=CCCc3ccco3)C(C)(C1)C(CCc1ccco1)CC2=O (stereo not given)	none
Oc1cc(Cl)ccc1Oc1ccc(Cl)cc1Cl	MARV entry inh 35.5µM!, Lassa entry 25.1µM!
CC[C@@H](C(=O)[C@@H](C)[C@@H](O)[C@H](C)CCc1ccc(C)c(O)c1C(=O)O)[C@H]1O[C@](CC)([C@H]2CC[C@](O)(CC)[C@H](C)O2)C[C@@H]1C	Lassa entry 11µM
CC(=O)C1CC[C@H]2C3CC[C@@H]4CC(O)CC[C@@]4(C)C3CC[C@]12C (stereo not given in full)	MARV entry inh inconclusive
CSc1ccc2c(c1)C(N1CCN(C)CC1)Cc1ccccc1S2 (stereo not given)	MARV entry inh 6.3µM, Lassa entry 22µM!
COc1ccc(-c2nc(-c3ccccc3)oc2NC2CCCCC2)cc1	none
CCCCCC(=O)N1C[C@H](n2cc(-c3ccc(F)cc3)nn2)[C@@H](O)C[C@H]1c1ccc(C)cc1	none
COc1cc(OC)c2nc(-c3cc4c(c(OC)c3)OCCN(C(=O)CC3NC(=O)c5ccccc53)C4)cc(C)c2c1 (stereo not given)	none
COc1ccc(CN2CCC3(CC2)c2ccccc2[C@@H](NC(=O)c2ccsc2)[C@@H]3OC)cc1O	MARV entry inh inconclusive
CCC(=O)O[C@H]1[C@H](O[C@@H]2[C@@H](C)[C@H](O[C@H]3C[C@@](C)(OC)[C@@H](O)[C@H](C)O3)[C@@H](C)C(=O)O[C@H](CC)[C@@](C)(O)[C@H](O)[C@@H](C)C(=O)[C@H](C)C[C@@]2(C)O)O[C@H](C)C[C@@H]1N(C)C	MARV entry inh 10µM, Lassa entry 25µM

Screens deposited in PubChem by National Center for Advancing Translational Sciences (NCATS).
